Shown are actives, neighbours in structure and some others; about 2.5% of the full set was active somewhere.
D2 PAM-1: Beta-Arrestin HTS for Positive Allosteric Modulators of the Human D2 Dopamine Receptor: Potentiators; AID 624464, 2012; DiscoveRx D2 beta-arrestin cells, luminescence, 90 min; 100% = 57 uM dopamine signal; actives 0.23% (n = 360,000); potentiation, % (concentration not given with the values); in the data active means potentiation above about 50%; inconclusive means mostly about 30% to 49%
Target sequence (P14416 whole entry, looked up): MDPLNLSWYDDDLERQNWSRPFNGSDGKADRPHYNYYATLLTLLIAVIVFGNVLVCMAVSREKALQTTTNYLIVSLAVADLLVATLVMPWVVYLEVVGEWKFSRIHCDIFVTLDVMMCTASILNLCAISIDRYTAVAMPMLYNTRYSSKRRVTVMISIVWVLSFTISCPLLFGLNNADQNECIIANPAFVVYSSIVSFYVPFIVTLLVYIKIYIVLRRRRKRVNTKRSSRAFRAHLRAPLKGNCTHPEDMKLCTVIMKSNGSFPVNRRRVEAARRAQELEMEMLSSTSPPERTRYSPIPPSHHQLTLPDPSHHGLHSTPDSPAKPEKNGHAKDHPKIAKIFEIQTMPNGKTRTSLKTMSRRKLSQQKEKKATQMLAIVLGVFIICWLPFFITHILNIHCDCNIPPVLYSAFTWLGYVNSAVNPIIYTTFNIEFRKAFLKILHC
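PathHunter D2 cells, attached overnight at 37 deg C, received compound in DMSO plus dopamine at EC20 (50 nM final) for 90 min at 37 deg C. Beta-arrestin recruitment was read as luminescence after 1 h with detection reagent at ambient temperature.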
D2 ag-1: HTS Assay for Allosteric Agonists of the Human D2 Dopamine Receptor: Primary Screen for Agonists | D(2) dopamine receptor (Homo sapiens), P14416 | HEK293 T-REx D2 cells, calcium flux agonist mode | activation, % at 2 µM | actives 0.53% (n = 340,000) | AID 485358, 2010;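 active means activation over 3 SD above normal in the single-dose calcium agonist read, cut at about 30% in these data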; further: 0% is about no effect
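In this primary screen, compounds producing a positive calcium signal within 180 s of addition to tetracycline-induced, force-coupled HEK293 Trex D2 cells are flagged; cells are dye-loaded with a no-wash calcium kit beforehand.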
D2 PAM-2: HTS Assay for Positive Allosteric Modulators of the Human D2 Dopamine Receptor: Primary Screen for Potentiators | HEK293 T-REx D2, calcium flux, EC20 dopamine potentiation | potentiation, % at 10 µM | actives 0.34% (n = 340,000);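 active means potentiation over 3 SD above the plate norm, cut at about 30% in these data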; further: 0% is about no effect
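Tetracycline-induced HEK293 T-REx cells force-coupled to calcium signalling expressed D2; compounds were pin-added after a 10 s baseline, read kinetically 180 s, then an EC20 dopamine challenge followed with a further 180 s calcium read.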
Apoferritin bind: qHTS Assay for Identification of Novel General Anesthetics; Ferritin light chain (Equus caballus), P02791; apoferritin/1-aminoanthracene competitive binding, fluorescence; Potency, µM (top dose mostly 77.5 µM), without a hit: at the highest dose activity change, negative = displacement, most hits filed as inhibitors; actives 0.074% (n = 350,000); AID 485281, 2010; active means well fitted inhibition curve with a large enough effect; inconclusive means small, poorly fitted or top-dose-only effect; inactive means no such curve, though single readings can be large or run the other way; further: potency means the concentration at half of the fitted maximal effect; on the % scale 0 is the no-effect control and ±100 the full control effect; nearly all actives have a fitted effect of over 20% in size
Target sequence (P02791 2-175 limits assumed): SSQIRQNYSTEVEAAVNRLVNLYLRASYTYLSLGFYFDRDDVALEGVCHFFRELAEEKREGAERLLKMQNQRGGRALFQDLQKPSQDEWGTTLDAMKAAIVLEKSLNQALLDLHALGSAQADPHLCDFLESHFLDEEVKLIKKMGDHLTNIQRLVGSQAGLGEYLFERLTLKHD
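In PBS, apoferritin at 10 uM is loaded with 1-AMA from a 50% saturated solution. After 10 min of compound exposure at ambient temperature, reduced 535 nm fluorescence indicates probe displacement.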
D2 antag: HTS Assay for Allosteric Antagonists of the Human D2 Dopamine Receptor: Primary Screen for Antagonists; D(2) dopamine receptor (Homo sapiens), P14416; actives 2% (n = 340,000); HEK293 TREx D2 cells, calcium flux, dopamine EC80; inhibition, % at 10 µM; AID 485344, 2010; in the data active means inhibition above about 30%; inactive means below that, where a call was filed; further: 0% is about no effect
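Calcium flux kinetic readout in an inducible HEK293 TREx D2 line plated overnight at 30 C. After 180 s compound exposure, an EC80 dopamine challenge follows with another 180 s kinetic read to detect antagonism.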
D2 ag-2: Beta-Arrestin HTS for Positive Allosteric Modulators of the Human D2 Dopamine Receptor: Agonists | AID 624465, 2012 | DiscoveRx PathHunter D2 beta-arrestin, luminescence, 90 min; 100% = 57 uM dopamine signal | actives 0.084% (n = 360,000) | activation, % (no concentration beside the values); in the data active means activation above about 40%; inconclusive means between about 15% and that limit
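Agonist mode: compounds alone added to overnight-plated D2 PathHunter cells for 90 min at 37 C, with 57 uM final dopamine (EC100) defining full response. Beta-arrestin recruitment detected by chemiluminescent reagent, read after 1 h at ambient temperature.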
The depositor's hits bear a star; ? = inconclusive; · = no result given; [ ] = dose if it differs, or a comment.

SMILES	D2 PAM-1	D2 ag-1	D2 PAM-2	Apoferritin bind	D2 antag	D2 ag-2
CN1CCN(c2cc([N+](=O)[O-])ccc2Cl)CC1	-9	1	-33	-8%	69*	-4
C=CCn1c(O)c(C(CC)=NC2CC2)c(=O)[nH]c1=O	11	0	-12	-8%	39*	0
O=C(NC1CCCCC1)N1Cc2cc(-c3ccccc3)ccc2-n2nncc2C1	2	·	·	·	·	-2
COc1ccccc1N1CCN(Cc2ccc(Br)cc2)CC1	-66	0	-21	-7%	94*	-3
O=c1[nH]c2ccccc2n1CCCN1CCC(n2c(=O)[nH]c3cc(Cl)ccc32)CC1	·	·	·	-7%	97*	·
CC(=NCCN1CCOCC1)c1c(O)n(Cc2ccccc2)c(=O)[nH]c1=O	-6	0	0	-9%	-7	1
C[C@@H]1C[C@H]2OC(=O)C3(CO3)[C@H]2[C@H](O)[C@]2(C)C(=O)C3OC3[C@@H]12 (some centres undefined)	·	0	15	2%	41*	·
COc1ccc(-c2cc(=O)oc3c(C)c(OC(C)C(=O)N4C[C@H]5C[C@@H](C4)c4cccc(=O)n4C5)ccc23)cc1 (some centres undefined)	-36	·	·	?	·	-6
CN1CC=C(c2c[nH]c3ccccc23)CC1	-13	0	-22	-12%	75*	-2
CC(Cc1ccccc1)[n+]1cc(/N=C(\N)[O-])on1 (centres undefined)	2	0	1	-16%	17	4
O=C1CCN(C(=O)Cc2ccccc2[N+](=O)[O-])CC1	3	1	·	-10%	0	-3
C[N+](C)(N)CCOC(=O)C(O)(c1ccccc1)C1CCCCC1 (centres undefined)	-28	·	·	·	·	3
COc1ccccc1CN1CCN(C(=O)COc2ccccc2)CC1	-37	-1	-12	-5%	33*	-2
O=[N+]([O-])c1ccc(N2CCNCC2)cc1NCc1ccco1	-30	-1	-24	-15%	61*	-1
Clc1cccc(N2CCNCC2)c1	-33	1	-21	·	35*	-4
NNCc1cccc(O)c1	-9	0	-3	4%	-22	2
c1ccc(CN2CCNCC2)nc1	-12	1	-6	8%	8	-1
COc1ccc(C(=O)N2CCC3(CC2)OCCO3)cc1	-4	0	-3	-1%	-1	1
CN1C(=O)N(C)C(=O)C2(Cc3ccccc3N3CCCC32)C1=O (centres undefined)	-3	1	-5	-1%	-11	0
C=CCN1C(=O)NC(=O)/C(=C\c2ccc(-c3ccccc3[N+](=O)[O-])o2)C1=O	-22	6	-4	40µM*	-8	-2
CCn1c(O)c(C=Nc2ccc(N3CCOCC3)c(Br)c2)c(=O)n(CC)c1=S	9	3	-5	-8%	30	-3
CC(=O)[O][Hg][c]1ccccc1	·	·	·	-10%	·	·
CN1CCN(c2ccc([N+](=O)[O-])c(N)c2)CC1	-19	0	-10	-7%	-1	-5
COc1ccccc1N1CCN(Cc2c(F)cccc2F)CC1	-17	0	-19	8%	12	-1
CCN1/C(=C\C=C\C2=[N+](CC)c3ccccc3C2(C)C)C(C)(C)c2ccccc21	-37	50*	-17	28µM*	21	-8
SMILES	D2 PAM-1	D2 ag-1	D2 PAM-2	Apoferritin bind	D2 antag	D2 ag-2
CCOC(=O)c1[nH]c(=O)c2ccccc2c1O	-16	0	15	33%	-29	-5
Cc1cccc(N2CCN(CCc3ccccc3)CC2)c1C	-26	-1	10	-13%	-18	-8
CC(/C=C(\C)Nc1ccccc1)=Nc1ccccc1	9	-1	37*	-9%	-4	-4
O=C1NCN(c2ccccc2)C12CCN(CCCOc1ccc(F)cc1)CC2	·	·	·	-3%	·	·
CNC(C)Cc1ccccc1Sc1ccc(O)cc1 (centres undefined)	-42	0	-21	-10%	67*	-4
CSc1ncc(CN2CCCC(C(=O)c3sccc3C)C2)cn1 (centres undefined)	-13	0	-17	0%	-3	-1
O=C1C(Cl)=CC(=Nc2ccc(O)cc2)C=C1Cl	3	-1	6	-3%	-1	9
O=C(Nc1ccccc1)NC1CC2CCC(C1)N2 (centres undefined)	-14	0	9	-7%	-25	-4
COc1ccc(C(=O)N2CCCC2=O)cc1	-6	1	5	6%	40*	-4
CC(C)[C@@]1(NC(=O)[C@@H]2C[C@H]3c4cccc5[nH]cc(c45)C[C@@H]3N(C)C2)O[C@]2(O)[C@H]3CCCN3C(=O)CN2C1=O	·	·	·	-20%[29.3 µM]	·	·
O=C1N(c2nncs2)CCN1[N+](=O)[O-]	69*	0	12	5%	-4	4
CC1CCN(CC#CCOc2ccc(Cl)cc2)CC1	-2	1	-24	-19%	86*	-2
COC(=O)C(O)(c1ccc(NC(=S)NC(=O)c2ccc(Cl)cc2Cl)c(C)c1)C(F)(F)F (centres undefined)	-6	20	-8	?	5	-14
CC1CN(c2ccc([N+](=O)[O-])cc2Cl)CCN1 (centres undefined)	-14	1	-6	-13%	1	-9
COc1cc(C)c(CN2CC=C(c3ccc(F)cc3)CC2)cc1C	-17	-1	-27	-3%	84*	0
CCC(C)NC(=O)CCC(=O)OC1O[C@H]2OC3(C)CC[C@H]4[C@H](C)CCC(C1C)C24OO3 (some centres undefined)	24	0	7	-4%	-31	57*
